Inconclusive results are not listed. Where a call stands in place of a potency, no number is given. Unmarked numbers belong to inactive results. Activity calls are given as the source filed them. Calls follow the shape of the dose curve; as a rule, active = well fitted cell-killing curve with a large enough effect in the repeat runs; inconclusive = weak or mixed curves, or effect the other way; inactive = flat fitted curve, though single readings scatter.

This test is described as follows: qHTS RealTime-Glo MT Cell Viability Assay in HEK293 cells - 0 hour (AID 1224880). Also: top concentration of the series differs between compounds; nearly all actives have a fitted effect of over 45% in size. To be noted: RealTime-Glo luminescence; series mostly up to 76.8 µM; activity change, negative = cytotoxicity: at the top concentration. The source says: U.S. Tox21 Program National Center for Advancing Translational Sciences [NCATS] NIH Chemical Genomics Center [NCGC] U.S. Environmental Protection Agency [EPA] National Institutes of Environmental Health Sciences [NIEHS] National Toxicology Program [NTP] U.S. Food and Drug Administration [FDA] Tox21 Assay Overview: Measure of cell viability is critical in the cell-base assay. Analysis of cell viability is necessary for the characterization of cell responses to cytotoxic drugs and environmental stress. A RealTime-Glo MT Cell Viability Assay to monitor cell viability in real time of continues cell culture during 40 hours of compound treatment was used to screen Tox21 10K library compounds in Hek293 cells. The RealTime-Glo MT Cell Viability Assay is a nonlytic, homogeneous, bioluminescent method to measure cell viability in real time using a simple, plate-based method. The assay involves adding NanoLuc luciferase and a cell-permeant prosubstrate to cells in culture. Viable cells reduce the proprietary prosubstrate to generate a substrate for NanoLuc luciferase. This substrate diffuses from cells into the surrounding culture medium, where it is rapidly used by the NanoLuc Enzyme to produce a luminescent signal. The signal correlates with the number of viable cells, making the assay well suited for cytotoxicity studies.
Tox21 Assay Protocol Summary: The mixture of Hek293 cell suspension and reagents were dispensed at 600cells/6 ul/well in 1536-well tissue culture treated black solid bottom plates using a Multidrop dispenser. After the assay plates were incubated at a 37 C/5% CO2 incubator for 5 hours, 23 nL of compounds dissolved in DMSO, positive and negative controls was transferred to the assay plate by a pintool work station. The plates were incubated at 37 C for 40 hours. The luminescence intensity were measured at 0h, 8h, 16h, 24h, 32h and 40h time points using ViewLux plate reader during compound treatment.
On the technique in general: Quantitative high-throughput screening tests each substance at several concentrations.
On to `C=C(C)C(=O)OCCC[Si](OC)(OC)OC`, for which the Potency entry was “inactive”. For `CCCCCCCCCCC=CC1CC(=O)OC1=O` (stereo not given), the Potency result is “inactive”. The same measure, in the same setting: then `O=C(c1cc(O)c(O)c(O)c1)c1ccc(O)c(O)c1O`, with “inactive”; and `CCCCC(CC)COC(=O)CCCCCCCC(=O)OCC(CC)CCCC` (stereo not given), with “inactive”; and `Nc1c(S(=O)(=O)O)cc(Br)c2c1C(=O)c1ccccc1C2=O`, with “inactive”. As to `CC(C)NCC(O)COc1cccc2ccccc12` (stereo not given), the Potency result was “inactive”. Still for that read-out and setting: then `CN(C)c1cccc(O)c1`, with “inactive”; and `C=C1CC[C@H](O)CC1=C/C=C1\CCC[C@]2(C)[C@@H]([C@H](C)/C=C/[C@H](C)C(C)C)CC[C@@H]12`, with “inactive”; and `O=C1N=C(O)CN1/N=C/c1ccc(-c2ccc([N+](=O)[O-])cc2)o1`, with “inactive”. The same measure, in the same setting: under `C=CC(=O)OCCCCCCCC(C)C` stands “inactive”; under `Cc1cc(Cc2ccc(N)c(C)c2)ccc1N`, “inactive”; under `O=S(=O)(O)CCS`, “inactive”. For `Cc1ccc(C)c(C)c1`, the Potency entry was “inactive”. Turning to `CN(CCOc1ccc(CC2SC(=O)NC2=O)cc1)c1ccccn1` (stereo not given), the “activity change, negative = cytotoxicity” value was -0.421% [at 35.3 µM].

Take `CCCCC/C=C\C/C=C\CCCCCCCC(=O)OC`: the “activity change, negative = cytotoxicity” value was -1.22%. `CC(=O)Nc1ccc(C(=O)O)cc1`: the Potency entry was “inactive”.

Consider `CC(C)(C)C1CCC(O)CC1` (stereo not given), for which the Potency entry is “inactive”. Same read-out and setting: then `CCCCCC/C=C/CCCCCCCC(=O)O`, with “inactive”; and `C=C(C)C(=O)OCCCCCC`, with “inactive”. On the same count and under the same terms, then `CCCCOCCO`, with “inactive”. Same read-out and setting: then `Oc1ccc(OCc2ccccc2)cc1`, with “inactive”; and `S=c1nc[nH]c2nc[nH]c12`, with “inactive”. For the molecule `COCC(=O)O`, the Potency entry is “inactive”. Same read-out and setting: under `Nc1nc2ncc(CNc3ccc(C(=O)N[C@@H](CCC(=O)O)C(=O)O)cc3)nc2c(=O)[nH]1` stands “inactive”. Still for that read-out and setting: under `CCCCCCCCC` stands “inactive”. Take `CC1Cc2ccccc2N1NC(=O)c1ccc(Cl)c(S(N)(=O)=O)c1` (stereo not given): the Potency result was “inactive”.

With `C/C=C(C)/C=C/C=C(C)C`, the Potency entry is “inactive”. On the same count and under the same terms, then `CC1CC(OC(=O)c2ccccc2O)CC(C)(C)C1` (stereo not given), with “inactive”; and `CCOC(=O)C1OC1c1ccccc1` (stereo not given), with “inactive”.

For `CC[Si](OC(C)=O)(OC(C)=O)OC(C)=O`, the Potency result was “inactive”. On the same count and under the same terms, under `OCC#CCO` stands “inactive”; under `O=Nc1ccc(O)cc1`, “inactive”. Regarding `Clc1ccc(Cl)c(Cl)c1Cl`, the Potency entry was “inactive”. Still for that read-out and setting: then `O=S(=O)(Oc1ccc(Cl)cc1Cl)c1ccccc1`, with “inactive”. On to `CC(=O)CCc1ccccc1`, for which the Potency entry was “inactive”.

Turning to `Cn1c([N+](=O)[O-])cnc1COC(N)=O`, the Potency result was “inactive”. With `OCC1CCCO1` (stereo not given), the Potency entry was “inactive”. For `CC(C)Cc1ccccc1`, the Potency result is “inactive”. On the same count and under the same terms, under `O=[N+]([O-])c1cccc(Cl)c1` stands “inactive”. Turning to `CN(C)c1ccc(C(=N)c2ccc(N(C)C)cc2)cc1`, the Potency result was “inactive”.

The values above are taken from PubChem BioAssay (Tox21).
